In PubChem BioAssay (Tox21) one finds outcome data, which are given here for 40 compounds.

Active and inactive are the calls of the source. Calls come from the whole dose curve; as a rule, active = well fitted curve in the direction sought with a large enough effect in the repeat runs; inconclusive = weak or mixed curves; inactive = flat fitted curve, though single readings scatter.

This experiment is described as follows: qHTS assay to test for compound auto fluorescence at 460 nm (blue) in HepG2 cells (AID 720687). The note with it: autofluorescence 405/460 nm, 1 h; series mostly up to 91.3 µM. The text has this:
U.S. Tox21 Program National Center for Advancing Translational Sciences [NCATS] NIH Chemical Genomics Center [NCGC] U.S. Environmental Protection Agency [EPA] National Institutes of Environmental Health Sciences [NIEHS] National Toxicology Program [NTP] U.S. Food and Drug Administration [FDA] Tox21 Assay Overview: Compound auto fluorescence often interferes with screening of the compound library against various biological targets and signaling pathways. Some of these compounds may have fluorophoric properties. Such properties may interfere with the assay outputs resulting in false positives and/or negatives. To decrease such complications and ensure the compound activities are relevant in terms of biological response, the Tox21 10K compound library was screened for auto fluorescence. From the fluorophores used as reporter signals in our screening assays, the auto fluorescence equivalencies of compounds against three fluorophores have been evaluated: Triamterene, Fluorescein and Rose Bengal sodium for blue, green and red fluorescence, respectively. The fluorescence intensities were measured using Excitation/Emission wavelengths at 405/460nm, 485/535nm and 540/590nm for blue, green and red labels, respectively. This assay includes the blue fluorescence data.
Tox21 Assay Protocol Summary: 2,000 HepG2 cells in 5 uL of culture medium (MEM containing 10% FBS) per well were dispensed into black wall/clear bottom 1536-well plates using a Multidrop Combi Dispenser (ThermoFisher Scientific, Waltham, MA). The assay plates were incubated overnight at 37 C to allow cell attachment to the well bottom, followed by the transfer of 23 nL compound or DMSO vehicle by a pintool work station (Kalypsys , San Diego, CA). After the assay plates were incubated for 1 hr at 37 C and 5% CO2, fluorescence intensities in the assay plates were measured by an Envision (PerkinElmer, Shelton, CT) plate reader using three labels for measuring blue, green and red fluorescence at […] 460, 535 and 590 nm respectively.
In general terms: In qHTS, concentration-response curves come from the screen itself.
For `CCCCOC(=O)CC(CC(=O)OCCCC)(OC(C)=O)C(=O)OCCCC`, the compound was classed as inactive.

As for `NC(N)=NC(=O)c1nc(Cl)c(N)nc1N`, the result was inactive. The value for `CCCCC1C(=O)N(c2ccccc2)N(c2ccccc2)C1=O` was “inactive”; that for `O=C(O)CCCCC(=O)O` was “inactive”; that for `N=C(N)c1ccc(OCCCCCOc2ccc(C(=N)N)cc2)cc1` was “inactive”. The value for `Cc1cn([C@H]2C[C@H](N=[N+]=[N-])[C@@H](CO)O2)c(=O)[nH]c1=O` was “inactive”; that for `CC(=O)NS(=O)(=O)c1ccc(N)cc1` was “inactive”. The value for `Nc1ccc(O)c(C(=O)O)c1` was “inactive”.

As to `O=C(O)CS`, the outcome was inactive. With `CNC[C@H](O)c1cccc(O)c1`, the outcome was inactive. In the case of `Oc1ccc(/C=C/c2cc(O)cc(O)c2)cc1`, the compound was classed as inactive. The value for `O=C(O)c1[nH]n(-c2ccc(S(=O)(=O)O)cc2)c(=O)c1N=Nc1ccc(S(=O)(=O)O)cc1` was “inactive”.

Take `CCOc1ccc(NC(=O)CC(C)O)cc1` (stereo not given): the outcome was inactive. On to `CC(O)CO` (stereo not given), for which the compound was classed as inactive.

Turning to `O=S(=O)(O)c1ccc2cc(O)ccc2c1`, the compound was called inactive. On to `CC(=O)Nc1nnc(S(N)(=O)=O)s1`, for which the call was inactive. As for `C[C@]12C=CC(=O)C=C1CC[C@@H]1[C@@H]2[C@@H](O)C[C@@]2(C)[C@H]1CC[C@]2(O)C(=O)CO`, the compound was classed as inactive. For `OC(Cn1cncn1)(Cn1cncn1)c1ccc(F)cc1F` the value was “inactive”; for `CCCCCCCCCCCCCCCC(=O)O`, “inactive”; for `Nc1ccc(C(=O)O)cc1`, “inactive”. Take `COc1ccc2[nH]cc(CCNC(C)=O)c2c1`: the outcome was inactive. For `Cc1ccc(S(=O)(=O)NC(=O)NN2CCCCCC2)cc1` the value was “inactive”; for `CCCC(CCC)C(=O)O`, “inactive”; for `Cn1cc[nH]c1=S`, “inactive”. The value for `O=C(O)c1cc(N=Nc2ccc(S(=O)(=O)Nc3ccccn3)cc2)ccc1O` was “inactive”. The value for `c1ccc2[nH]ccc2c1` was “inactive”; that for `O=C1NC(=O)c2ccccc21` was “inactive”. For the compound `NNC(=O)c1ccncc1`, the result was inactive.

`CCC1(c2ccccc2)C(=O)NCNC1=O`: the call was inactive. The value for `NC(=O)NC1NC(=O)NC1=O` (stereo not given) was “inactive”. The value for `O=C(c1ccccc1)C(O)c1ccccc1` (stereo not given) was “inactive”; that for `Nc1ccc(S(=O)(=O)Nc2nccs2)cc1` was “inactive”. For `CCCN(CCC)S(=O)(=O)c1ccc(C(=O)O)cc1` the value was “inactive”; for `NC(=O)c1cnccn1`, “inactive”. With `O=C(O)C(=O)O`, the compound was called inactive.

For `C/C=C/c1ccc(OC)cc1`, the result was inactive. For `Cn1c(=O)c2[nH]cnc2n(C)c1=O` the value was “inactive”. For `O=S(=O)(O)NC1CCCCC1` the value was “inactive”; for `Cc1ccc(C)c(OCCCC(C)(C)C(=O)O)c1`, “inactive”. For `Cc1ccccc1C(OCCN(C)C)c1ccccc1` (stereo not given), the outcome was inactive.
